Screening data deposited in PubChem by several laboratories.
In the library only some 4% were active in any assay of this set; here they are far more common.
KCC2 mod: KCC2 cotransporter modulators, thallium flux, primary screen, cell-based, HEK293 KCC2, FluoZin-2 fluorescence, MLSMR. B-score of Tl+ flux slope (higher = more flux/activation; lower = inhibition) at 10 µM. KCC2 cells, thallium flux FluoZin-2 fluorescence. Solute carrier family 12 member 5 (Homo sapiens), Q9H2X9. hit rate 2.2% among 190,000;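 active means thallium flux slope and its plate-corrected score both differing from the plate sample mean at a set confidence after two filtering rounds, in either direction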;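 further: slope of fluorescence scaled to starting intensity during 10 to 20 s after thallium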
Target sequence (Q9H2X9 whole entry, looked up): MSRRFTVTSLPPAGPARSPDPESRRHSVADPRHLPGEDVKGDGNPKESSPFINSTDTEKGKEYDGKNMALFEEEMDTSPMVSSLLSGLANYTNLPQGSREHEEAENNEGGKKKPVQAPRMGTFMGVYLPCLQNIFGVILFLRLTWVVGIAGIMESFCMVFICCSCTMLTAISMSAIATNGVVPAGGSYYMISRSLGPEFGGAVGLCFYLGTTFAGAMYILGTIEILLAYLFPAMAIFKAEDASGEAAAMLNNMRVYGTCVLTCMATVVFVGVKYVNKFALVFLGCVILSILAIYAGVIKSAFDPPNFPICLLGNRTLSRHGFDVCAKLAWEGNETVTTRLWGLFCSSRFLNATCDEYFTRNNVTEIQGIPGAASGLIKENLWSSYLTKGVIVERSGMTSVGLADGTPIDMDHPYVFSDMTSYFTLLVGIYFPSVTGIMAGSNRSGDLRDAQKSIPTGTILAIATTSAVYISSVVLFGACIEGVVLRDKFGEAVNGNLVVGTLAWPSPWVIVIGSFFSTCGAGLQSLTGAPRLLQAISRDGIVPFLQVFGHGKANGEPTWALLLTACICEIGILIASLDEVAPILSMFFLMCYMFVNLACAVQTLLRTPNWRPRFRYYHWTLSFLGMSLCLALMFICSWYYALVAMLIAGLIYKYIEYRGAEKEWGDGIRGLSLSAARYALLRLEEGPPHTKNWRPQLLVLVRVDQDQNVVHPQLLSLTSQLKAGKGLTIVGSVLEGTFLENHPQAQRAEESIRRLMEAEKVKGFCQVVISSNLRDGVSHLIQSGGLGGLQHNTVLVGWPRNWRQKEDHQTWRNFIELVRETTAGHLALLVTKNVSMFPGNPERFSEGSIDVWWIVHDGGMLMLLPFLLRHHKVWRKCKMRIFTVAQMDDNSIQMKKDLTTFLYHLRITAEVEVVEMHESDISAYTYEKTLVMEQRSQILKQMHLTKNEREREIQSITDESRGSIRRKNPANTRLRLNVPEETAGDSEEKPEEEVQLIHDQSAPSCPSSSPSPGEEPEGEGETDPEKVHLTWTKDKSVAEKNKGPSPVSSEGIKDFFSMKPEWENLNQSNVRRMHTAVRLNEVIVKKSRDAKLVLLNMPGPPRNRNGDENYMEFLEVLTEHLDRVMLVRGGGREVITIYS
Measles CPE: compounds protecting cells from measles virus cytopathic effect, primary screen, measles RdRp inhibitor project, single point, MLSMR library, absorbance | Measles virus-infected cells, CPE protection | protection (pct of control), % at 4 µM | hit rate 1.5% among 140,000; in the data active means protection mostly above about 24%, no sharp cut-off; inactive means mostly below about 26%
Arbovirus anti: antivirals against arbovirus infection, primary screen, cell-based, full library, 10K replicate subset. hit rate 0.37% among 200,000. inhibition, % at 10 µM. AID 1251, 2008. arbovirus infection cell-based antiviral screen; in the data active means inhibition above about 30%
ROMK mod: ROMK potassium channel modulators, primary screen, cell-based, thallium flux, MLSMR library; hit rate 2% among 130,000; B-score at 10 µM; Tet-inducible ROMK, thallium flux fluorescence; actives lie on both sides;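 active means signal ratio slope over the read window, or its plate-corrected B-score, at least 3 SD from the plate mean, either direction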;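 further: B-score of the F/F0 ratio slope over 7 to 12 s after thallium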
HSV augment: enhancers of HSV replication in host cells, fold increase, host cell viability; HSV replication augmentation in cells; AID 1956, 2009; hit rate 0.005% among 220,000; maximum fold increase; in the data active means maximum fold increase above about 1.5; inconclusive means no clear call, values can overlap the other calls; tested in PC3 cells
KCC2 sec1: KCC2 modulators in sodium-free buffer, confirmation, cell-based, HEK293 KCC2, thallium flux, secondary assay. shares compounds with KCC2 mod. FluoZin2 fluorescence; hits give high values. normalised thallium flux (F/F0 slope) at 10 µM. hit rate 15% among 3,700;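 active means thallium flux slope above the same plate's solvent-only control mean plus 3 SD; inconclusive means the two replicate wells disagree; inactive means no significant difference from solvent-only control wells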
KCC2 bumet counter: thallium flux persisting under bumetanide in KCC2 cells, confirmation, counter-screen for KCC2 modulator project, cell-based, HEK293 KCC2, FluoZin2, secondary assay 3 | shares compounds with KCC2 mod | AID 1714, 2009 | normalized thallium flux at 10 µM | HEK293-KCC2 + bumetanide/ouabain; hits give high values | hit rate 49% among 3,700;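 active means thallium entry rate above the same plate's blocked-transporter control wells by more than 3 SD; inconclusive means the two repeat wells disagree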;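 further: raw slope of fluorescence over initial fluorescence between 10 and 20 s after thallium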
KCC2 sec2: KCC2 modulators without ouabain present, confirmation, cell-based, HEK293 KCC2, thallium flux, FluoZin2, secondary assay 2. shares compounds with KCC2 mod. hit rate 23% among 3,700. AID 1715, 2009. normalized thallium flux at 10 µM. thallium flux FluoZin2 fluorescence; actives lie on both sides; F/F0 rise rate, 10–20 s post-thallium;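 active means thallium flux slope more than 3 SD above or below the plate's solvent-only control mean, mostly below; inconclusive means the two repeat wells disagreed; inactive means no significant shift from solvent-only controls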;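 further: raw slope with 0.1% DMSO as baseline and bumetanide as block control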
HEK293 Tl flux: thallium flux modulation in parental HEK cells, confirmation, counter-screen for KCC2 modulator project, cell-based, counterscreen 1; thallium flux rate (normalised fluorescence) at 10 µM; HEK293 parental cells, thallium flux FluoZin2, ouabain; baseline-ratio fluorescence slope, 10–20 s after thallium; hit rate 46% among 3,700; shares compounds with KCC2 mod;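 active means thallium flux rate significantly above the same plate's solvent-only control wells, beyond their mean plus 3 SD; inconclusive means the two replicate wells gave conflicting results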
KCC2 retest ouab: KCC2 inhibitors and activators, ouabain retest, confirmation, HEK-KCC2 cells; hit rate 48% among 3,700; HEK293-KCC2, thallium flux FluoZin2 fluorescence; bidirectional: low = inhibitor, high = activator; raw Tl+ flux slope (below DMSO = inhibition, above = activation) at 10 µM; shares compounds with KCC2 mod;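 active means thallium flux slope beyond 3 SD from same-plate DMSO control mean in most replicates, usually higher, sometimes lower; inconclusive means repeat tests gave conflicting results; inactive means no significant difference from controls in most replicates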;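 further: slope of initial-normalized fluorescence between seconds 10 and 20 after thallium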
HEK293 Tl flux2: native HEK Tl+ uptake effects, second counter-screen – HEK cells, counterscreen 2, counter-screen for KCC2 modulator project, confirmation; thallium flux slope at 10 µM; HEK293 parental, thallium flux FluoZin-2 fluorescence slope; hit rate 33% among 3,700; AID 1718, 2009; shares compounds with KCC2 mod;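 active means thallium flux slope above the same plate's solvent-control mean plus 3 SD in both duplicate wells; inconclusive means duplicate wells that disagreed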;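 further: run without ouabain in cells lacking the KCC2 cotransporter; slope of fluorescence scaled to its starting value between 10 and 20 s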
Numbers without * were called inactive.

For N#Cc1c(N)nc2c(c1-c1ccncc1)CCCCC2 the results were KCC2 mod -0.052, Measles CPE 4, Arbovirus anti -2 and HSV augment inactive.
Screening Cc1ccc(CSCC(=O)NCc2ccco2)cc1 returned KCC2 mod -0.03, Arbovirus anti -4, ROMK mod 0.54 and HSV augment inactive.
`CC(C)(C)NC(=O)C(=O)NNC(=O)c1ccccc1Br` gave KCC2 mod 9.6*, Arbovirus anti 4, ROMK mod 0.16, HSV augment inactive, KCC2 sec1 0.015*, KCC2 bumet counter 0.024*, KCC2 sec2 0.036, HEK293 Tl flux inconclusive, KCC2 retest ouab 0.03* and HEK293 Tl flux2 0.012.
`Cc1ccc(-c2ccc(/C=N/NC(N)=S)o2)cc1` gave KCC2 mod 5*, HSV augment inactive, KCC2 sec1 0.0062, KCC2 bumet counter 0.012*, KCC2 sec2 0.033, HEK293 Tl flux 0.01*, KCC2 retest ouab inconclusive and HEK293 Tl flux2 inconclusive.
For COc1cc(C2C=C(C34CC5CC(CC(C5)C3)C4)NC(=S)N2)cc(OC)c1OC (stereo unspecified) the results were KCC2 mod -0.093, Measles CPE 12, Arbovirus anti 8, ROMK mod -0.26 and HSV augment inactive.
`Cc1cccc(C)c1NC(=O)C(c1ccc(Cl)cc1Cl)N1CCCCC1` (stereo unspecified) gave KCC2 mod -0.92, Measles CPE 4, Arbovirus anti 6 and HSV augment inactive.
For Cc1ccc(SC[C@H](CC(C)C)N2CCN(CCc3ccccc3)CCC2=O)cc1 the results were KCC2 mod -4.4*, HSV augment inactive, KCC2 sec1 0.0079, KCC2 bumet counter 0.0053, KCC2 sec2 0.032, HEK293 Tl flux 0.0071, KCC2 retest ouab 0.017* and HEK293 Tl flux2 0.0097.
For CCCC(=O)Nc1nc2ccc(OCC)cc2s1 the results were KCC2 mod -0.18, Measles CPE 8, Arbovirus anti 0 and HSV augment inactive.
CCCn1c(SCC(=O)N2CCc3ccccc32)nnc1-c1ccco1 was read as KCC2 mod -0.27, Measles CPE 7, Arbovirus anti -4 and HSV augment inactive.
Screening O=C(C1CC=CCC1)N1CCC(CO)(Cc2ccc(Cl)cc2)CC1 (stereo unspecified) returned Arbovirus anti 4, ROMK mod 0.43 and HSV augment inactive.
CC(C)(C)N1[C@@H](CC(=O)O)c2cc(C(F)(F)F)ccc2S1(=O)=O was read as HSV augment inactive.
CC1CCCCN1C(=O)CSc1nnc(Cc2ccccc2)n1C (stereo unspecified) was read as KCC2 mod 3.2*, Measles CPE 5, Arbovirus anti 4, ROMK mod -0.00029, HSV augment inactive, KCC2 sec1 0.0055, KCC2 bumet counter 0.0049, KCC2 sec2 0.029, HEK293 Tl flux 0.0076, KCC2 retest ouab 0.018 and HEK293 Tl flux2 0.011.
Screening Cc1ccc(C2CC(C(F)(F)F)n3nc(C(=O)NCC4CCCO4)cc3N2)cc1 (stereo unspecified) returned KCC2 mod -4.2*, Measles CPE 17, Arbovirus anti -1, HSV augment inactive, KCC2 sec1 0.0072, KCC2 bumet counter 0.005, KCC2 sec2 0.03, HEK293 Tl flux 0.0079, KCC2 retest ouab 0.019 and HEK293 Tl flux2 0.011.
Screening CSc1nsc(SCC(=O)N2CCCCC2)n1 returned KCC2 mod 0.03, Arbovirus anti -4, ROMK mod 1.5 and HSV augment inactive.
`O=C(CCC(=O)c1cccs1)NCc1ccc(Cl)cc1` gave KCC2 mod -1.3, Measles CPE 11, Arbovirus anti 5, ROMK mod 0.52 and HSV augment inactive.
`COc1ccc(C2C(C(N)=O)=C(C)Nc3nc(-c4cccc(Cl)c4)nn32)cc1OC` (stereo unspecified) gave KCC2 mod 0.86, Measles CPE 7, Arbovirus anti 7, ROMK mod 0.14 and HSV augment inactive.
Screening COc1c(Cl)cc(C(=O)O)cc1Cl returned HSV augment inactive.
`COc1ccc(Nc2cc(C)nc3ccccc23)cc1` gave KCC2 mod 1.3, Measles CPE 12, Arbovirus anti 3, ROMK mod -1.9, HSV augment inactive, KCC2 sec1 0.0098, KCC2 bumet counter 0.008*, KCC2 sec2 0.03, HEK293 Tl flux 0.0073, KCC2 retest ouab 0.021 and HEK293 Tl flux2 0.011.
For C=CCN(c1ccc(OC)cc1)S(=O)(=O)c1ccc(Cl)c(C(=O)OCC(=O)NC2CC2)c1 the results were KCC2 mod -3.8*, Arbovirus anti 8, ROMK mod 0.075, HSV augment inactive, KCC2 sec1 0.0093, KCC2 bumet counter 0.0071, KCC2 sec2 inconclusive, HEK293 Tl flux 0.006, KCC2 retest ouab 0.014* and HEK293 Tl flux2 0.0097.
COC(=O)CN1C(c2ccc(OC)cc2)=Nc2ccc(Cl)cc2C1c1ccccc1 (stereo unspecified) was read as KCC2 mod -1.2, Measles CPE 6, Arbovirus anti -6 and HSV augment inactive.
Screening Oc1ccccc1C(Nc1nccs1)c1ccc2cccnc2c1O (stereo unspecified) returned KCC2 mod 5*, HSV augment inactive, KCC2 sec1 0.0089, KCC2 bumet counter 0.015*, KCC2 sec2 0.029, HEK293 Tl flux 0.0086*, KCC2 retest ouab inconclusive and HEK293 Tl flux2 0.0097.
